Experimental data published in ChEMBL document CHEMBL1961873, “Compounds: GSK PKIS; Assays: Nanosyn kinase panel” (2012).

How the values were obtained:
[1] = target: T1, Muscle, skeletal receptor tyrosine-protein kinase (Homo sapiens) (UniProt O15146); conditions: at 1 µM;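 also: reported value is the mean percent inhibition of MuSK kinase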
T1 sequence (whole entry): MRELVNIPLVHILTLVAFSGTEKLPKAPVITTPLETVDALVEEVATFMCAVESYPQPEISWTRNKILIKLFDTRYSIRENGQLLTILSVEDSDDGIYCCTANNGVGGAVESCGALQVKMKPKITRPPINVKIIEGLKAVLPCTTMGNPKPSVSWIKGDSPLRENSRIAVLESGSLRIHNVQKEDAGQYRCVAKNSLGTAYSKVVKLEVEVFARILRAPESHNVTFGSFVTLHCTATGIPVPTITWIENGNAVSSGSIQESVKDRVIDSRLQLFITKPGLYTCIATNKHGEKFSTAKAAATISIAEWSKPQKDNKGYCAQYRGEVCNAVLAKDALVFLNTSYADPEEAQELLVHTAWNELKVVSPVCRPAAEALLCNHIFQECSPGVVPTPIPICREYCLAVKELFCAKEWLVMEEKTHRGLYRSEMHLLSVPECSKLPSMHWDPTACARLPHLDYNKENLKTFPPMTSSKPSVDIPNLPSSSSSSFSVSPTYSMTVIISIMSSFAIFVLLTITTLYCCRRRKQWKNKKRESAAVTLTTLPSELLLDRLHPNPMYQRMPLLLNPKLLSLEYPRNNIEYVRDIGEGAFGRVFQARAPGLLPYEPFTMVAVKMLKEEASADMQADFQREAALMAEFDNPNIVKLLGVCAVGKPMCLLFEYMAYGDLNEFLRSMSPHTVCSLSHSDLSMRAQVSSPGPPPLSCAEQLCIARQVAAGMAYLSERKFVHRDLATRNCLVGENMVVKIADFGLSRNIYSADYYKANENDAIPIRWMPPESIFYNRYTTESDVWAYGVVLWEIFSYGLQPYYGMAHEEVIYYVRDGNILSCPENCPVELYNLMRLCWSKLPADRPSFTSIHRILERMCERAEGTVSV

[2] = target: Platelet-derived growth factor receptor alpha (Homo sapiens) (UniProt P16234); conditions: at 0.1 µM
[3] = target: Platelet-derived growth factor receptor alpha (Homo sapiens) (UniProt P16234); conditions: at 1 µM
[4] = system: Platelet-derived growth factor receptor alpha (Homo sapiens), P16234 [D842V]; conditions: at 0.1 µM
[5] = system: Platelet-derived growth factor receptor alpha (Homo sapiens), P16234 [D842V]; conditions: at 1 µM
[6] = system: Platelet-derived growth factor receptor alpha (Homo sapiens), P16234 [T674I]; conditions: at 0.1 µM
[7] = system: Platelet-derived growth factor receptor alpha (Homo sapiens), P16234 [T674I]; conditions: at 1 µM
[8] = system: Platelet-derived growth factor receptor alpha (Homo sapiens), P16234 [V561D]; conditions: at 0.1 µM
[9] = system: Platelet-derived growth factor receptor alpha (Homo sapiens), P16234 [V561D]; conditions: at 1 µM
[10] = target: Platelet-derived growth factor receptor beta (Homo sapiens) (UniProt P09619); conditions: at 0.1 µM
[11] = target: Platelet-derived growth factor receptor beta (Homo sapiens) (UniProt P09619); conditions: at 1 µM
[12] = target: Tyrosine-protein kinase FRK (Homo sapiens) (UniProt P42685); conditions: at 0.1 µM
[13] = target: Tyrosine-protein kinase FRK (Homo sapiens) (UniProt P42685); conditions: at 1 µM
[14] = target: Protein-tyrosine kinase 2-beta (Homo sapiens) (UniProt Q14289); conditions: at 0.1 µM
[15] = target: Protein-tyrosine kinase 2-beta (Homo sapiens) (UniProt Q14289); conditions: at 1 µM
[16] = target: Proto-oncogene tyrosine-protein kinase receptor Ret (Homo sapiens) (UniProt P07949); conditions: at 0.1 µM
[17] = target: Proto-oncogene tyrosine-protein kinase receptor Ret (Homo sapiens) (UniProt P07949); conditions: at 1 µM
[18] = system: Proto-oncogene tyrosine-protein kinase receptor Ret (Homo sapiens), P07949 [V804L]; conditions: at 0.1 µM
[19] = system: Proto-oncogene tyrosine-protein kinase receptor Ret (Homo sapiens), P07949 [V804L]; conditions: at 1 µM
[20] = system: Proto-oncogene tyrosine-protein kinase receptor Ret (Homo sapiens), P07949 [Y791F]; conditions: at 0.1 µM

Platelet-derived growth factor receptor alpha (Homo sapiens), sequence (P16234 whole entry): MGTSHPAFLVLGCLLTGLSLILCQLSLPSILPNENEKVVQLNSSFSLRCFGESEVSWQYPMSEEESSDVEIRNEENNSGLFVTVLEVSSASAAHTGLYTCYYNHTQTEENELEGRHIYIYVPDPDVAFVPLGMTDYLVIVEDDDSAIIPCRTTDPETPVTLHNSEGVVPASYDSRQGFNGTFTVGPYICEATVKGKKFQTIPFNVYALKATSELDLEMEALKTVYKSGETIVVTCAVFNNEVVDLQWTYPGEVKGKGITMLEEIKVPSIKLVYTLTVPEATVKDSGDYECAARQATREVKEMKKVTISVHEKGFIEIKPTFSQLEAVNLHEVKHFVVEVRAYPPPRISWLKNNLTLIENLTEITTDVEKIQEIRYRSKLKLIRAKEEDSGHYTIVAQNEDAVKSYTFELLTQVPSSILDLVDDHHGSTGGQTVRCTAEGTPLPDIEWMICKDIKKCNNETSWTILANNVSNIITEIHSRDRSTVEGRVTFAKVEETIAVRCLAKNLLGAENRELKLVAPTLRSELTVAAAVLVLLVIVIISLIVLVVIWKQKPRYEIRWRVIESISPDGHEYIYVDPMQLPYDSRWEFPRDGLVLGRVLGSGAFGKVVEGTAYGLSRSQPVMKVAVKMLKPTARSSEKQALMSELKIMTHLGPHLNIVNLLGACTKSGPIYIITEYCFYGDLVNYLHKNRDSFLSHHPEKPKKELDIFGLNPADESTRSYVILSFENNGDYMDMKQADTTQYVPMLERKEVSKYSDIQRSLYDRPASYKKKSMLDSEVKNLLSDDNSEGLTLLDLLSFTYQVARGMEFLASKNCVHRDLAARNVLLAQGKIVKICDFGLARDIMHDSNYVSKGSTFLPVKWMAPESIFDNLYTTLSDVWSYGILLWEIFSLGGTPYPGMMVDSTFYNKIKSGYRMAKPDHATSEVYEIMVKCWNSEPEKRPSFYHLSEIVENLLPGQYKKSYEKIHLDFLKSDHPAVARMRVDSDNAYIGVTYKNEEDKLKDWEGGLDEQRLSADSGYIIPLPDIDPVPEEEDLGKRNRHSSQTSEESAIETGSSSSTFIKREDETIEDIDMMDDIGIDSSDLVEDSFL
Platelet-derived growth factor receptor alpha (Homo sapiens), P16234 [T674I], sequence (P16234 whole entry T674I): as the sequence (P16234 whole entry) above, with T674I counted along it
Tyrosine-protein kinase FRK (Homo sapiens), sequence (P42685 whole entry): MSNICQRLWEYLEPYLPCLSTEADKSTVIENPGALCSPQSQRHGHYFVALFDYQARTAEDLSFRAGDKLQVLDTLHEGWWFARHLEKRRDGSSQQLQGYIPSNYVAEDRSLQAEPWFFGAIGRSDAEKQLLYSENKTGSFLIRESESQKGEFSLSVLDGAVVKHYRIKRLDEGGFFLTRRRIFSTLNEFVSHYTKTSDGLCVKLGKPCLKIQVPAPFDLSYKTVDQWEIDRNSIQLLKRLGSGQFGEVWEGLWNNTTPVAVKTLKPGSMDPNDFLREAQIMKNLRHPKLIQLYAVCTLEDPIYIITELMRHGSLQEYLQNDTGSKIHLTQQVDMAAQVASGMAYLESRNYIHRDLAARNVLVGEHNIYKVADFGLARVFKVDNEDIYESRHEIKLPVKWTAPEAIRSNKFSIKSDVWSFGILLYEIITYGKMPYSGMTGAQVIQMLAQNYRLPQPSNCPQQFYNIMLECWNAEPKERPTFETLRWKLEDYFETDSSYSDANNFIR
Proto-oncogene tyrosine-protein kinase receptor Ret (Homo sapiens), P07949 [V804L], sequence (P07949 whole entry V804L): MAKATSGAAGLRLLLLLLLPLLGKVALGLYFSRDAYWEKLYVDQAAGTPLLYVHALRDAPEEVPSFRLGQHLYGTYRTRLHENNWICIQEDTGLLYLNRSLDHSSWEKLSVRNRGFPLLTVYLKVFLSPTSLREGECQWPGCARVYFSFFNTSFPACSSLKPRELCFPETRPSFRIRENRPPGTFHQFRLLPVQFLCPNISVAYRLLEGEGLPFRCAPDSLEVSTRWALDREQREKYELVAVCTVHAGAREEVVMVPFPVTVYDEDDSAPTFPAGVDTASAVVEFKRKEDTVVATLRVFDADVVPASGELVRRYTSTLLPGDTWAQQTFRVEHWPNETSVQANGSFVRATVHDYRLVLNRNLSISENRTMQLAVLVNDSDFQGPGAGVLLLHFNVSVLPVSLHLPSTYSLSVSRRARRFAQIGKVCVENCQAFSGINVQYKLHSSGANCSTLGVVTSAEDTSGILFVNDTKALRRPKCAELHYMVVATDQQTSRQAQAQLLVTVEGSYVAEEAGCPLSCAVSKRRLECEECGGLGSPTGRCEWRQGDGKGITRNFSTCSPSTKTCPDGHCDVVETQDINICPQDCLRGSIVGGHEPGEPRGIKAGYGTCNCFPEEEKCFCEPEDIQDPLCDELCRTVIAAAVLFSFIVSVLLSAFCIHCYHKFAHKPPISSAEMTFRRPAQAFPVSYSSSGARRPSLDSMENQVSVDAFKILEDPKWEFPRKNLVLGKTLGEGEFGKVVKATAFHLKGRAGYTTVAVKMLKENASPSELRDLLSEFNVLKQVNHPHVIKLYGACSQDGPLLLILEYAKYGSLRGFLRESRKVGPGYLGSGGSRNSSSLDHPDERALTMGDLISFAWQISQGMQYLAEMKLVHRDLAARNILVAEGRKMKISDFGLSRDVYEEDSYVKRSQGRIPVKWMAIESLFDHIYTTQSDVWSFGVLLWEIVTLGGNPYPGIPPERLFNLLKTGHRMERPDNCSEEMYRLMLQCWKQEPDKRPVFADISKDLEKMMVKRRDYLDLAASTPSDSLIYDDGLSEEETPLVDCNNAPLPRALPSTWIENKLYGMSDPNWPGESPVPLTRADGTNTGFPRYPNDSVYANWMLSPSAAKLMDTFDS
Platelet-derived growth factor receptor alpha (Homo sapiens), P16234 [D842V], sequence (P16234 whole entry D842V): as the sequence (P16234 whole entry) above, with D842V counted along it

Row | SMILES | inhibition [1] [%] | inhibition [2] [%] | inhibition [3] [%] | inhibition [4] [%] | inhibition [5] [%] | inhibition [6] [%] | inhibition [7] [%] | inhibition [8] [%] | inhibition [9] [%] | inhibition [10] [%] | inhibition [11] [%] | inhibition [12] [%] | inhibition [13] [%] | inhibition [14] [%] | inhibition [15] [%] | inhibition [16] [%] | inhibition [17] [%] | inhibition [18] [%] | inhibition [19] [%] | inhibition [20] [%]
1 | CCN(CC)S(=O)(=O)c1ccc(OC)c(Nc2ncc(-c3ccccc3)o2)c1 | 6.08 | 12.7 | 50.7 | 5.3 | 23.2 | 8.47 | 8.95 | 10.1 | 39.2 | 19.2 | 63.8 | 1.39 | 9.88 | -0.93 | 16.5 | 9.2 | 36.2 | 3.84 | 21.3 | 5.14
2 | CCn1c(-c2nonc2N)nc2c(C#CC(C)(C)O)ncc(OC3CCNCC3)c21 | 5.05 | 4.05 | 19.5 | 5.06 | 33.8 | 4.95 | 28.3 | 2.59 | 17 | 5.33 | 41.1 | 0.94 | 2.25 | 6.98 | 45.3 | 4.43 | 10.3 | 1.1 | 4.05 | 1.51
3 | Fc1ccc(-c2cc(-c3c[nH]nc3-c3ccccn3)ccn2)cc1 | -0.34 | 5.93 | 19.8 | 4.02 | 21.2 | 5.49 | 10.1 | 4.91 | 11.8 | 3.85 | 11.8 | 2.82 | 1.26 | 7.36 | 19.4 | 5.13 | 2.43 | 2.33 | 8.21 | 3.92
4 | Nc1nc(-c2ccc(F)cc2)c(-c2ccc3ncccc3n2)s1 | 7.29 | 16.9 | 51.7 | 14.4 | 61.6 | 9.38 | 11.5 | 13.2 | 49.5 | 10.9 | 42.9 | 2.59 | 2.66 | 10 | 14.3 | 8.56 | 14.8 | 4.68 | 7.83 | 7.45
5 | Fc1ccc(-c2nn3ncccc3c2-c2ccnc(Nc3ccc4c(c3)OCCO4)n2)cc1 | 3.55 | 15.1 | 54.8 | 12.1 | 56.1 | 5.87 | 17.9 | 21.9 | 72 | 29.3 | 69.7 | 5.64 | 25.4 | 16.4 | 44 | 23.5 | 64.9 | 4.29 | 4.6 | 30.8
6 | COc1ccc(-c2nn3ncccc3c2-c2ccnc(Nc3ccc4c(c3)OCCO4)n2)cc1 | -1.95 | 6.34 | 29.6 | 0.81 | 11.7 | 4.01 | 15.3 | 6.6 | 39.6 | 4.03 | 20.6 | 0.87 | 3.44 | -3.39 | 10.2 | 8.94 | 47.3 | 3.01 | 3.4 | 11.7
7 | COc1ccc(-c2cc3c(N)ncnc3o2)cc1 | 2.3 | -1.4 | 16.5 | 2.85 | 9.77 | 1.44 | 4.01 | 3.4 | 19.1 | 1.93 | 11.2 | 0.49 | 0.16 | -4.88 | 8.21 | -1.19 | 0.94 | 0.48 | 2.98 | 2.13
8 | Nc1nc(-c2cccc(Cl)c2)c(-c2ccc3ncccc3n2)s1 | 2.14 | 8.04 | 28.3 | 8.3 | 40.8 | 5.77 | 9.67 | 9.61 | 26.7 | 5.64 | 15 | 3.21 | 3.32 | 10.4 | 14.5 | 4.79 | 5.99 | 8.87 | 14.1 | 3.93
9 | Cc1cccc(Nc2ncc(-c3ccccc3)o2)c1 | 5.58 | 7.16 | 29.9 | 1.63 | 5.43 | 7.94 | 50.3 | 22.5 | 48.7 | 7.93 | 37.2 | -0.04 | 3.76 | -0.77 | 4.02 | 1.88 | 7.33 | 0.92 | 4.53 | 2.77
10 | O=S(=O)(CCNCc1ccc(-c2ccc3ncnc(Nc4ccc(OCc5cccc(F)c5)c(Cl)c4)c3c2)o1)c1ccccc1 | 5.15 | 11.9 | 19 | 3.35 | 6.47 | 7.8 | 12.8 | 3.09 | 8.1 | 5.51 | 12.2 | 4.29 | 3.5 | 5.1 | 12.9 | 6.34 | 3.04 | 7.31 | 9.24 | 10.8
11 | [O-][S+]1CCN(Cc2ccc(-c3ccc4ncnc(Nc5ccc(OCc6cccc(F)c6)c(Cl)c5)c4c3)o2)CC1 | 2.81 | 7.43 | 13.2 | 4.45 | 6.91 | 4 | 6.97 | 3.95 | 8.29 | 4.69 | 8 | 4.01 | 4.89 | 4.76 | 11.7 | 3.9 | 8.36 | 7.71 | 16.5 | 6.06
12 | c1ccc(-c2nc3n(c2-c2ccc4c(c2)OCO4)CCC3)nc1 | 2.2 | 3.23 | 7.15 | 3.87 | 2.04 | 2.77 | 2.15 | 2.48 | 2.33 | 3.66 | 4.62 | 0.91 | 0.2 | 5.1 | 6.96 | 2.81 | 4.44 | 1.37 | 1.16 | 2.63
13 | COc1ccc(-c2cc(-c3c[nH]nc3-c3ccccn3)ccn2)cc1 | 4.1 | 13.7 | 42.1 | 14.9 | 58.7 | 7.15 | 9.53 | 11.1 | 40.6 | 7.26 | 31.9 | 3.08 | 2.92 | 7.68 | 13.9 | 5.33 | 5.9 | 4.29 | 5.73 | 6.24
